These results are taken from PubChem BioAssay (NCI).

Some test systems named below: HT29 colon; SNB-75 CNS; SNB-19 CNS; U251 CNS; SK-MEL-5 melanoma; LOX IMVI melanoma; SK-MEL-28 melanoma; SK-MEL-2 melanoma; EKVX NSCLC; SN12C renal; UO-31 renal; TK-10 renal; ACHN renal; CAKI-1 renal; A498 renal; UACC-62 melanoma; CCRF-CEM leukemia; MOLT-4 leukemia; SR leukemia.
Experiment in all cases: NCI-60 one-dose screen, 48 h (100 = growth as untreated, 0 = no growth, -100 = all killed)
Holding throughout (details): 10 µM unless noted

This is part of a sample that, as a whole, favours compounds with a hit. Of some 83,000 tested, about 20% had one in any assay.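 For each line, cells grew in 96-well plates with the test compound present at a single concentration for 48 hours.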 A number with no mark means an inactive call. The source made the active and inactive calls. The calls were made as follows: active = growth percent below 10; inactive = the rest.

Regarding `CCOC(=O)C(Cc1ccccc1)(C(=O)OCC)C(Br)C(=O)c1ccccc1` (stereo not drawn), the growth with HT29 colon was 69.7%; with SNB-75 CNS it was 73.5%; in the assay on SNB-19 CNS it was 97.5%; in the assay with U251 CNS, 88.1%; in the assay with SK-MEL-5 melanoma, 87.2%; in the assay on LOX IMVI melanoma, 70.4%. Moreover, the growth in the assay on SK-MEL-28 melanoma is 91%; in the assay with SK-MEL-2 melanoma, 83.5%; with EKVX NSCLC, 88.8%; with SN12C renal it was 88.7%; with UO-31 renal, 37.6%; in the assay with TK-10 renal it was 69.2%. Moreover, the values for the growth in the assay with ACHN renal, with CAKI-1 renal and in the assay with A498 renal were 44.3%, 52% and 82.4%, respectively.
As to `C[C@@H]1CC[C@H]2[C@@H](C)C(O)O[C@@H]3O[C@]4(C)CC[C@@H]1[C@]32OO4` (stereo partly drawn), the growth was 17.7% in the assay on HT29 colon; 52.5% in the assay on SNB-75 CNS; 57.7% with SNB-19 CNS; 25.5% in the assay with U251 CNS; 31% with UACC-62 melanoma; 11.7% in the assay on LOX IMVI melanoma. Moreover, the growth is 78% in the assay with SK-MEL-28 melanoma; 27% in the assay with SK-MEL-2 melanoma; 29.9% with EKVX NSCLC; 23.6% in the assay on SN12C renal; 1.61% (active) in the assay on UO-31 renal; 27.3% in the assay with TK-10 renal. Moreover, the growth is 22.1% in the assay on ACHN renal; 22.9% in the assay on CAKI-1 renal; 68.2% with A498 renal; 28.5% in the assay with CCRF-CEM leukemia; 33.8% in the assay on MOLT-4 leukemia.
Consider `Cc1ccccc1-c1cc(Cc2ccccc2O)c(=O)[nH]n1`, for which the growth in the assay with HT29 colon is 139%; in the assay on SNB-75 CNS, 106%; with SNB-19 CNS, 123%; in the assay with U251 CNS it was 103%; in the assay with SK-MEL-5 melanoma, 94.8%; with UACC-62 melanoma, 95.3%. Moreover, the growth in the assay with LOX IMVI melanoma was 100%; in the assay with SK-MEL-28 melanoma it was 131%; in the assay on EKVX NSCLC it was 67%; in the assay on SN12C renal it was 97.4%; in the assay with UO-31 renal, 71.1%; with TK-10 renal it was 130%. Besides, the growth in the assay on ACHN renal is 94.9%; in the assay on CAKI-1 renal, 88.8%; in the assay on A498 renal, 110%; in the assay on CCRF-CEM leukemia, -49.5% (active); in the assay with MOLT-4 leukemia it was 86.7%; in the assay with SR leukemia, 92.5%.
As to `Cc1[nH]n(C(N)=S)c(=O)c1N=Nc1ccc(F)c(Cl)c1`, the growth is 147% with HT29 colon; 119% in the assay on SNB-75 CNS; 164% with SNB-19 CNS; 108% in the assay on U251 CNS; 95% in the assay with SK-MEL-5 melanoma; 84.6% in the assay on UACC-62 melanoma. Also, the growth with LOX IMVI melanoma was 110%; in the assay with SK-MEL-28 melanoma, 116%; with EKVX NSCLC it was 96.6%; with SN12C renal, 95.8%; with UO-31 renal, 73.9%; with TK-10 renal, 125%. Moreover, the growth in the assay on ACHN renal was 104%; in the assay on CAKI-1 renal, 103%; with A498 renal, 128%; in the assay on CCRF-CEM leukemia, -8.05% (active); with MOLT-4 leukemia it was 76.9%; in the assay with SR leukemia, 80.2%.
Turning to `CC12CCCCC1C(C(N)=O)C(=O)O2` (stereo not drawn), the growth with HT29 colon is 112%; with SNB-75 CNS, 96.1%; in the assay on SNB-19 CNS it was 100%; with U251 CNS, 104%; with UACC-62 melanoma, 98.8%; in the assay with LOX IMVI melanoma it was 96.4%. Moreover, the growth in the assay with SK-MEL-28 melanoma is 105%; in the assay on SK-MEL-2 melanoma, 104%; in the assay with EKVX NSCLC, 123%; with SN12C renal, 97.9%; with UO-31 renal, 93.9%; with TK-10 renal, 100%. Moreover, the growth is 112% with ACHN renal; 104% with CAKI-1 renal; 124% in the assay with A498 renal; 102% in the assay with CCRF-CEM leukemia; 98.1% in the assay on MOLT-4 leukemia; 94.6% in the assay with SR leukemia.
In the case of `Cc1nc2c(O)cccc2cc1CO`, the growth is 99.8% in the assay on HT29 colon; 78.2% with SNB-75 CNS; 104% in the assay on SNB-19 CNS; 109% in the assay with U251 CNS; 98.5% with SK-MEL-5 melanoma; 94.6% with UACC-62 melanoma. For the same compound, the growth was 106% in the assay with LOX IMVI melanoma; 139% with SK-MEL-28 melanoma; 107% in the assay with EKVX NSCLC; 105% in the assay on SN12C renal; 103% in the assay with UO-31 renal; 168% with TK-10 renal. The growth in the assay with ACHN renal is 110%; with CAKI-1 renal, 104%; in the assay on A498 renal, 131%; in the assay with CCRF-CEM leukemia it was 107%; in the assay on MOLT-4 leukemia it was 105%; in the assay on SR leukemia, 67.7%.
For the compound `CC(=O)n1c2ccccc2c2ccccc21`, the growth is 105% in the assay on HT29 colon; 97.6% in the assay on SNB-75 CNS; 113% in the assay on SNB-19 CNS; 104% with U251 CNS; 108% in the assay with SK-MEL-5 melanoma; 114% in the assay with UACC-62 melanoma. For the same compound, the growth in the assay with SK-MEL-28 melanoma was 107%; in the assay on SK-MEL-2 melanoma it was 123%; in the assay on EKVX NSCLC, 103%; in the assay on SN12C renal, 107%; in the assay with UO-31 renal, 83.6%; in the assay with TK-10 renal it was 115%. Besides, the growth in the assay on ACHN renal is 117%; in the assay with CAKI-1 renal, 97.5%; in the assay on A498 renal, 95.1%; in the assay on MOLT-4 leukemia, 104%.
`COc1ccc(-c2nn(-c3ccccc3)cc2/C=C2\SC(=S)N(CCc3ccc(O)cc3)C2=O)cc1`: the growth is 101% in the assay on HT29 colon; 81% in the assay on SNB-75 CNS; 93.6% in the assay with SNB-19 CNS; 90.5% with U251 CNS; 88.1% in the assay with SK-MEL-5 melanoma; 60.3% in the assay with UACC-62 melanoma. Also, the growth in the assay on LOX IMVI melanoma was 72.9%; in the assay on SK-MEL-28 melanoma it was 98.6%; in the assay on EKVX NSCLC, 84.6%; in the assay on SN12C renal it was 81.9%; with UO-31 renal, 60%; in the assay with TK-10 renal, 94.2%. Further, the growth is 87.5% with ACHN renal; 51.2% in the assay with CAKI-1 renal; 62.6% in the assay on A498 renal; 76.5% with CCRF-CEM leukemia; 68.3% in the assay with MOLT-4 leukemia; 75.8% in the assay on SR leukemia.
